Reference: PubChem BioAssay (EPA / NIEHS)
Active and inactive are the calls of the source. Rule for the calls: active = hit-call score of the fitted dose curve at least 0.9, where 1 is the maximum; inactive = score below 0.9.

What was measured:
[1] = read-out: Monokine induced gamma interferon (MIG), CXCL9 (gene 4283); assay: BSK_3C_MIG: BioMAP Diversity Plus: 3C Assay for Monokine induced gamma interferon (MIG) Biomarker Activity (AID 2283021); settings: primary human endothelial cells (HUVEC); actives raise or lower the signal;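 for AC50: MIG protein level measured by immunoassay in the treated endothelial cultures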
Outline: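 After 24 h of treatment, human umbilical vein endothelial cultures (3C system) had their MIG biomarker level determined by ELISA, with DMSO serving as negative control.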

[2] = BSK_3C_SRB: Viability Assessment in the BioMAP Diversity Plus: 3C Assay (AID 2283023); settings: primary human endothelial cells (HUVEC);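 note: fitted both ways against DMSO so a hit may be signal rise or drop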
Outline: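 Primary human umbilical vein endothelial cells in the 3C system were read 24 h after compound dosing. Total protein was stained with 0.1% sulforhodamine B after 10% TCA fixation and read at 560 nm, with bidirectional fitting against DMSO as baseline.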

[3] = BSK_3C_Vis: BioMAP Diversity Plus: 3C Assay for Morphology Visualization (AID 2283025); settings: primary human endothelial cells (HUVEC);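 note: fitted both ways so gain or loss versus DMSO counts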;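 for AC50: light microscopy image of cell morphology used as background control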
Outline: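 Endothelial cells from human umbilical vein were treated with test chemicals for 24 h and inspected by light microscopy for changes in cell conformation.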

[4] = read-out: Pselectin, SELP (gene 6403); assay: BSK_4H_Pselectin: BioMAP Diversity Plus: 4H Assay for Pselectin Biomarker Activity (AID 2283026); settings: primary human endothelial cells (HUVEC); actives raise or lower the signal
Outline: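 Human vascular endothelium from umbilical vein; P-selectin measured by ELISA at 24 h post-dose, with cytotoxicity checked by sulforhodamine B total-protein staining in parallel cultures (0.1% SRB after 10% TCA fixation, read at 560 nm).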

[5] = BSK_4H_SRB: Viability Assessment in the BioMAP Diversity Plus: 4H Assay (AID 2283027); settings: primary human endothelial cells (HUVEC);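 note: cells exposed to compound for 24 h before staining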;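 for AC50: curves fitted both ways versus DMSO so AC50 may be loss or gain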
Outline: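 Human umbilical vein endothelial cells were dosed with chemical and, after 24 h, fixed with 10% TCA, stained with 0.1% sulforhodamine B, and read at 560 nm to give total protein as a cytotoxicity measure. Bidirectional fitting relative to DMSO control.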

[6] = BSK_BE3C_SRB: Viability Assessment in the BioMAP Diversity Plus: BE3C Assay (AID 2283028); settings: primary human bronchial epithelial cells;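 for AC50: fitted both ways so AC50 may mark signal gain or loss versus DMSO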
Outline: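 Human primary bronchial epithelial cells were exposed to test chemicals for 24 h. Total protein in parallel cultures was then measured by staining with 0.1% sulforhodamine B after 10% TCA fixation, with absorbance read at 560 nm. Activity was fitted bidirectionally against DMSO.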

[7] = read-out: Thrombomodulin, THBD (gene 7056); assay: BSK_3C_Thrombomodulin: BioMAP Diversity Plus: 3C Assay for Thrombomodulin Biomarker Activity (AID 2283029); settings: primary human endothelial cells (HUVEC); actives raise or lower the signal
Outline: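 Thrombomodulin ELISA, human primary HUVEC, 24 h post-dose; data fitted in both directions relative to DMSO.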

[8] = read-out: Urokinase-type plasminogen activator receptor (uPAR), PLAUR (gene 5329); assay: BSK_4H_uPAR: BioMAP Diversity Plus: 4H Assay for Urokinase-type plasminogen activator receptor (uPAR) Biomarker Activity (AID 2283030); settings: primary human endothelial cells (HUVEC); actives raise or lower the signal
Outline: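 Primary human umbilical vein endothelial cells were exposed to chemical for 24 h before cell-surface uPAR was quantified by ELISA. Activity was fitted bidirectionally against the DMSO negative control baseline.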

[9] = read-out: Vascular endothelial growth factor receptor 2 (Homo sapiens) (UniProt P35968); assay: BSK_4H_VEGFRII: BioMAP Diversity Plus: 4H Assay for Vascular endothelial growth factor receptor 2 (VEGFR2) Biomarker Activity (AID 2283031); settings: primary human endothelial cells (HUVEC); actives raise or lower the signal;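 for AC50: cell-surface VEGFR2 protein level quantified by ELISA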
Outline: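 Primary human umbilical vein endothelial cells in the BioMAP 4H system were dosed with test chemical, and 24 h later VEGFRII was measured by ELISA. Activity was fitted bidirectionally against DMSO as negative control and baseline.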

[10] = read-out: Human Leukocyte Antigen - DR isotype (HLADR), HLA-DRA (gene 3122); assay: BSK_BE3C_HLADR: BioMAP Diversity Plus: BE3C Assay for Human Leukocyte Antigen - DR isotype (HLADR) Biomarker Activity (AID 2283032); settings: primary human bronchial epithelial cells; actives raise or lower the signal
Outline: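 Signal came from an ELISA for HLA-DR in human bronchial epithelial primary cells harvested 24 h after treatment; gain- and loss-of-signal fitting used DMSO controls as reference.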

[11] = read-out: Vascular cell adhesion molecule 1 (VCAM1), VCAM1 (gene 7412); assay: BSK_4H_VCAM1: BioMAP Diversity Plus: 4H Assay for Vascular cell adhesion molecule 1 (VCAM1) Biomarker Activity (AID 2283033); settings: primary human endothelial cells (HUVEC); actives raise or lower the signal
Outline: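 Endpoint derived from bidirectional fitting against DMSO controls of VCAM-1 ELISA signal in umbilical vein endothelial cells sampled at 24 h following treatment.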

[12] = read-out: Interferon-gamma inducible Protein 10 (IP10), CXCL10 (gene 3627); assay: BSK_BE3C_IP10: BioMAP Diversity Plus: BE3C Assay for Interferon-gamma inducible Protein 10 (IP10) Biomarker Activity (AID 2283034); settings: primary human bronchial epithelial cells; actives raise or lower the signal
Outline: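 Using primary human bronchial epithelial cultures, the assay captures IP-10 by ELISA one day (24 h) after exposure. Parallel SRB staining of total protein flags overt cytotoxicity. Fits run bidirectionally relative to DMSO.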

[13] = read-out: Monokine induced gamma interferon (MIG), CXCL9 (gene 4283); assay: BSK_BE3C_MIG: BioMAP Diversity Plus: BE3C Assay for Monokine induced gamma interferon (MIG) Biomarker Activity (AID 2283035); settings: primary human bronchial epithelial cells; actives raise or lower the signal
Outline: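 ELISA read-out of MIG in human lung bronchial epithelial primary cultures, 24 h post-dosing. Bidirectional curve fit vs DMSO baseline.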

[14] = read-out: Transforming growth factor beta 1 (TGFb1), TGFB1 (gene 7040); assay: BSK_BE3C_TGFb1: BioMAP Diversity Plus: BE3C Assay for Transforming growth factor beta 1 (TGFb1) Biomarker Activity (AID 2283036); settings: primary human bronchial epithelial cells; actives raise or lower the signal
Outline: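 In this human primary bronchial epithelial system, an ELISA quantified TGF-b1 one day after dosing. Endpoint changes in either direction were fitted relative to DMSO.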

[15] = read-out: Plasminogen activator inhibitor-1 (PAI1), SERPINE1 (gene 5054); assay: BSK_BE3C_PAI1: BioMAP Diversity Plus: BE3C Assay for Plasminogen activator inhibitor-1 (PAI1) Biomarker Activity (AID 2283037); settings: primary human bronchial epithelial cells; actives raise or lower the signal
Outline: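 PAI-1 biomarker levels in treated human bronchial epithelial cells are determined by ELISA at 24 h. Both increases and decreases relative to DMSO are fitted.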

[16] = read-out: Urokinase-type plasminogen activator receptor (uPAR), PLAUR (gene 5329); assay: BSK_BE3C_uPAR: BioMAP Diversity Plus: BE3C Assay for Urokinase-type plasminogen activator receptor (uPAR) Biomarker Activity (AID 2283039); settings: primary human bronchial epithelial cells; actives raise or lower the signal
Outline: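 A uPAR ELISA serves as the readout, taken 24 h after treating primary human bronchial epithelial cells. Responses in either direction are fitted against DMSO, which defines baseline activity.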

[17] = read-out: Interleukin-6 (IL6), IL6 (gene 3569); assay: BSK_CASM3C_IL6: BioMAP Diversity Plus: CASM3C Assay for Interleukin-6 (IL6) Biomarker Activity for (AID 2283040); settings: primary human coronary artery smooth muscle cells; actives raise or lower the signal
[18] = read-out: Matrix Metallopeptidase 1 (MMP1), MMP1 (gene 4312); assay: BSK_BE3C_MMP1: BioMAP Diversity Plus: BE3C Assay for Matrix Metallopeptidase 1 (MMP1) Biomarker Activity (AID 2283024); settings: primary human bronchial epithelial cells; actives raise or lower the signal
Outline: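 Dose cells, wait 24 h, run MMP1 ELISA; cells are human bronchial epithelial primaries. Both increases and decreases relative to DMSO counted.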

[19] = read-out: urokinase plasminogen activator (uPA), PLAU (gene 5328); assay: BSK_BE3C_uPA: BioMAP Diversity Plus: BE3C Assay for urokinase plasminogen activator (uPA) Biomarker Activity (AID 2283038); settings: primary human bronchial epithelial cells; actives raise or lower the signal;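 note: uPA protein level quantified by ELISA in cell cultures; uPA read one day after compound addition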
Outline: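 Human primary bronchial epithelial cells were exposed to chemical for 24 h, then uPA levels were measured by ELISA. Responses were fitted bidirectionally against DMSO as negative control and baseline. Parallel SRB staining of total protein gauged overt cytotoxicity.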

Measured: AC50

CS(=O)(=O)c1ccc(C(=O)C2C(=O)CCCC2=O)c([N+](=O)[O-])c1
not listed: [18] | [19]
inactive: all other assays above

COP(=O)(OC)O/C(C)=C/C(=O)N(C)C
not listed: [11] | [19]
inactive: all other assays above

CCOP(=O)(OCC)Oc1nc(Cl)c(Cl)cc1Cl
active: [2] 28.8 µM | [3] 16.3 µM | [4] 18.5 µM | [5] 12.4 µM | [6] 4.23 µM | [8] 12 µM | [12] 23.9 µM | [16] 9.84 µM
inactive: [1] | [7] | [9] | [10] | [13] | [14] | [15] | [17]

Cc1ccc(N=CN(C)C=Nc2ccc(C)cc2C)c(C)c1
inactive: [18] | [16]
active: [1] 34.5 µM | [2] 32.4 µM | [3] 16.3 µM | [4] 30 µM | [5] 32.3 µM | [6] 28.2 µM | [7] 20 µM | [8] 37.5 µM | [9] 26 µM | [10] 26.7 µM | [12] 30.5 µM | [13] 33.3 µM | [14] 34.1 µM | [15] 30.7 µM | [17] 30.9 µM

CC(C)=CC1C(C(=O)OCc2coc(Cc3ccccc3)c2)C1(C)C (centres undefined)
active: [2] 13.7 µM | [3] 9.8 µM | [6] 10.8 µM | [11] 4.5 µM
not listed: [18]
inactive: all other assays above

CCCCC(C#N)(Cn1cncn1)c1ccc(Cl)cc1 (centres undefined)
active: [3] 9.8 µM
not listed: [18] | [19]
inactive: all other assays above

CC(C)NC(=O)N1CC(=O)N(c2cc(Cl)cc(Cl)c2)C1=O
active: [8] 23.1 µM
not listed: [11] | [18]
inactive: all other assays above
